Experimental data from PubChem BioAssay (Tox21).
Results filed as inconclusive are left out. Unmarked numbers belong to inactive results. Calls of active or inactive are those of the source. The call rests on the fitted dose curve; in most records, active means well fitted activation curve with a large enough effect; inconclusive means small, poorly fitted or top-dose-only effect; inactive means flat fitted curve, though single readings scatter.

Experiment: qHTS assay to identify small molecule phospholipidosis (PLD) inducers (AID 1259344)
Conditions: HepG2 phospholipidosis, LipidTOX Red imaging, 24 h; series mostly up to 38.3 µM; PLD induction: at the top concentration
Excerpt: National Center for Advancing Translational Sciences [NCATS]
Drug-induced Phospholipidosis (PLD) caused by cationic amphiphilic drugs is characterized by the appearance of unicentric or multicentric-lamellar bodies when viewed under electron microscope. Electron microscopy is the gold standard method for PLD detection, however, this method is time-consuming and labor intensive, making it unsuitable for evaluating a large set of compounds. A cell-based phospholipidosis assay has been developed using the LipidTox reagent in HepG2 cells and miniaturized into a 1536-well plate format. Drug induced phospholipid accumulation is stained with the LipidTox dyes in red color which then is determined using an automated high content screening system.
HepG2 cells are dispensed at 900 cells/3 uL/well into Collagen I-coated 1536-well black-wall/clear-bottom assay plates (Greiner Bio-One, Monroe, NC) using the Multidrop Combi 8 channel dispenser (Thermo Fisher, Waltham, MA, USA). The assay plates are incubated at 37 C for 4 hours to allow the cell attachment. 3 uL of 1:500 LipidTOX Red dye is added using the dispenser, and then 23 nL compounds are added via a Wako Pintool station (Wako Automation, San Diego, CA). Amiodarone, a known PLD inducer, was used as a positive control and DMSO was used as a negative control. The assay plates were then incubated at 37 C for 24 hours.
For fixations, 4 uL of 8% paraformaldehyde fixative solution containing 10 ug/mL Hoechst 33342 in Dulbecco's phosphate-buffered saline (DPBS) is added using a Kalypsys washer/dispenser (Kalypsys, San Diego, CA, USA). After incubation at room temperature for 30 min, the assay plates are washed once with DPBS using a Kalypsys washer/dispenser. The assay plates are then sealed and stored at 4 C before imaging. The fluorescence intensities (595 nm excitation, 615 nm emission for LipidTOX; 352 nm excitation, 461 nm emission for Hoechst 33342) are measured using an ImageXpress Micro Widefield High Content Screening System (Molecular Devices, Sunnyvale, CA, USA) with a 20x Plan Fluor objective. Images are acquired for one site in each well and analyzed with the MetaXpress software (Molecular Devices) using the Transfluor module. Several algorithmic outputs, such as pit count per well, pit count per cell, pit integrated intensity per well, and pit integrated intensity per cell, are used for quantitative image analysis for PLD.
On the % scale 0 is the no-effect control and ±100 the full control effect.

Row | SMILES | PLD induction | outcome
1 | O=c1n(Cl)c(=O)n(Cl)c(=O)n1Cl | -0.594% | 
2 | Clc1ccccc1Cl | -0.22% | 
3 | OC(O)C(Cl)(Cl)Cl | -0.882% | 
4 | O=C(NC(=O)c1c(F)cccc1F)Nc1cc(Cl)c(OC(F)(F)C(F)C(F)(F)F)cc1Cl (configuration not stated) | 8.87% | 
5 | OCCN(CCO)CCO | 10.3% [at 7.66 µM] | 
6 | C[C@]12CC[C@H]3[C@@H](CC[C@@]45O[C@@H]4C(O)=C(C#N)C[C@]35C)[C@@H]1CC[C@@H]2O | 0.532% | 
7 | O=[N+]([O-])c1ccc([As](=O)(O)O)cc1 | -0.0235% | 
8 | COC(=O)c1ccccc1C(=O)OC | -1.76% | 
9 | NCC(O)c1ccc(O)cc1 (configuration not stated) | -1.49% | 
10 | CN(C)[C@@H]1C(=O)C(C(N)=O)=C(O)[C@@]2(O)C(=O)C3=C(O)c4c(O)cccc4[C@@](C)(O)[C@H]3C[C@@H]12 | -0.112% [at 15.5 µM] | 
11 | Nc1ccccc1C(=O)O | -0.573% | 
12 | C#CCN(C)[C@H](C)Cc1ccccc1 | -0.866% | 
13 | CC(NC(C)(C)C)C(=O)c1cccc(Cl)c1 (configuration not stated) | 0.0173% | 
14 | CN(C)CCO | -0.435% | 
15 | COc1ccc2c3c1O[C@H]1[C@@H](O)C=C[C@H]4[C@@H](C2)N(C)CC[C@@]341 | -6.37% [at 78.4 µM] | 
16 | CN1C(=O)CN=C(c2ccccc2)c2cc(Cl)ccc21 | -2.71% | 
17 | NCCc1ccc(O)cc1 | 1.9% | 
18 | Clc1ccc(Cl)cc1 | -1.05% | 
19 | CC1OC(C)OC(C)O1 (configuration not stated) |  | inactive
20 | O=[N+]([O-])c1ccccc1 | -0.128% | 
21 | CCOC(=O)c1ccccc1C(=O)OCC | 0.395% | 
22 | CC(C)=C[C@@H]1[C@@H](C(=O)OCc2coc(Cc3ccccc3)c2)C1(C)C | 0.595% | 
